Data on 40 molecules can be found in PubChem BioAssay (NCI).

Compounds without any hit were thinned out: in the full panel of roughly 83,000, 20% have a hit.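 Activity criterion: percent growth below 10, measured after cells in 96-well plates were exposed to a single compound concentration for 48 hours.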 Unmarked numbers belong to inactive results. Calls of active or inactive are those of the source.

The subject of this test is OVCAR-3 ovarian. Nature of the test: NCI-60 one-dose screen, 48 h (100 = growth as untreated, 0 = no growth, -100 = all killed). The settings on record: 10 µM unless noted. The protocol:
Growth inhibition of the OVCAR-3 human tumor cell line is measured as a screen for anti-cancer activity. Cells are grown in 96 well plates and exposed to the test compound for 48 hours. Compounds are tested at a single concentration, which is 10^-5 M for most compounds. The reported endpoint is percent growth (GI% or GIPRCNT), where numbers from 0 - 100% represent growth inhibition, and numbers from -100% - 0 represent cell death. For example, a value of 40 represents 60% growth inhibition. A value of 0 means no net growth occurred over the course of the experiment. A value of -40 indicates 40% of cells at the beginning of the experiment died by the end of the experiment. A value of -100 means all cells are dead at the end of the experiment.
NCI-60 Human Tumor Cell Lines Screen was performed using the standard one-dose NCI protocol, which is described in more detail at https://dtp.cancer.gov/discovery_development/nci-60/default.htm.
Compounds with GIPRCNT values below 10 were considered active. Activity score was based on GIPRCNT using the following formula: […]
Score is 0 for GIPRCNT values of 100 or above, 50 for GIPRCNT values of 0, and 100 for GIPRCNT values of -100.
As to `COP(=O)(OC)c1nnn(-c2cccc([N+](=O)[O-])c2)c1C`, the growth was 111%. The figure for `Cc1ccc(/C=C/C(=O)c2ccc(NC(=O)CSc3nc4c([nH]3)c(=O)n(C)c(=O)n4C)cc2)c(C)c1` is 13.8%; for `COc1ccc(C2=C/C(=C\c3ccc(Cl)cc3)C(=O)N2/N=C/c2ccc(Cl)cc2)cc1` it is 99.6%; for `O=C(Nc1ccc(F)cc1)Nc1ccccc1CNc1nc(Nc2ccc(OCCN3CCCC3)cc2)ncc1Cl` it is -43.1% (active). The figure for `CN1CCN(CCCOc2ccc3ncnc(Nc4ccc(Oc5cccc(F)c5)c(Cl)c4)c3c2)CC1` is 0.254% (active).

Take `O=C(CCCCCCN1CC(=O)N2[C@@H](C3CCCCC3)c3[nH]c4ccccc4c3C[C@H]2C1=O)NO`: the growth is 71.1%. The figure for `O=P(O)(O)OCC1OC(n2cnc3c(NCc4ccccc4)ncnc32)C(O)C1O` (stereo not given) is -66.7% (active); for `Nc1c(C(=O)Nc2cccc3ncccc23)sc2nc3c(cc12)C(=O)CCC3` it is 37.4%; for `CCOC(=O)c1cn2ncnc(Oc3ccc(NC(=O)NC4CC4)c(F)c3)c2c1C` it is 113%. The figure for `COc1cc2ncnc(Nc3ccc(F)c(Cl)c3)c2cc1OCC(=O)N1CCN(c2ccc(F)cc2)CC1` is 83.4%.

As to `CCCn1c(=S)sc2c1nc(C)n1c(Nc3ccccc3)nnc21`, the growth was 61.5%.

For `C=C1C(=O)O[C@H]2[C@H]1CC/C(CNC(=O)c1cc3ccccc3[nH]1)=C\CC[C@@]1(C)O[C@@H]21`, the growth is -93.8% (active). With `COc1ccc(/C(C)=C(\c2ccc(Cl)cc2)c2ccc(OCCN3CCCC3)cc2)cc1` the figure was 63.7%; with `CCn1cc(C2=C(c3cn(C)c4ncccc34)C(=O)NC2=O)c2cccnc21`, 64.7%. `CCCCCCCCNc1cc2c3c(c1)CCCN3CCC2`: the growth was 4.22% (active). With `COc1cc(-c2nc3occn3c2-c2ccnc(NCCCNS(=O)(=O)c3ccccc3)n2)ccc1F` the figure was 66.2%; with `CCN1C(=O)N(CC)C2C1NN=C1SCC(=O)N12` (stereo not given), 24.5%. With `O=C(Nc1ccccc1O)c1ccccc1Nc1ccnc(C(F)(F)F)c1` the figure was 97.6%; with `C#CC#CC#CC#CC#CC#CC#CC#CC[C@H]1OC[C@@H](COC(=O)O[C@@H](C(=O)O[C@H]2C[C@@]3(O)[C@@H](OC(=O)c4ccccc4)[C@@H]4[C@]5(OC(C)=O)CO[C@@H]5C[C@H](O)[C@@]4(C)C(=O)[C@H](OC(C)=O)C(=C2C)C3(C)C)[C@@H](NC(=O)c2ccccc2)c2ccccc2)O1`, 22.6%; with `O=C(CN1CCN(c2cc3c(cc2F)c(=O)c(C(=O)O)cn3C2CC2)CC1)N/N=C/c1ccncc1`, 96.9%.

`COc1cc2c(/C=C3\C(=O)Nc4ccccc43)c(C(=O)O)[nH]c2cc1C`: the growth is 108%.

As to `CN(C)c1ccc(/C=C2/C=C(c3ccccc3)OC2=O)cc1`, the growth is 73.7%. The figure for `CC/C=C1/C(=O)C=C[C@@H]1C/C=C\CCCC(=O)OC` is 51.4%.

As to `CCN(CC)CCCNCc1cc(-c2ccccc2)nc2cc(Cl)ccc12`, the growth is 61.7%. With `CCOC(=O)c1c2c(n3c1NCC3)-c1ccccc1C2=O` the figure was 92.1%; with `O=C(c1ccc(Cl)cc1Cl)N1c2ccccc2Sc2ccccc21`, 58.9%; with `CCN1CCN(CC(=O)Nc2nc3ccc(NCc4ccc(Br)cc4)cc3s2)CC1`, 57.2%. With `Cc1c(N2CN3C[C@H](C)N4CN(c5c(C)n(C)n(-c6ccccc6)c5=O)CN5C[C@@H](C)N(C2)C3C54)c(=O)n(-c2ccccc2)n1C` (stereo not given in full) the figure was 100%; with `O=C(Nc1cccnc1Nc1ccc(Cl)cc1)c1cn(Cc2ccc(F)cc2)nn1`, 107%. With `COc1cc(-c2cc(-c3ccc(Nc4ncnc5cc(Cl)ccc45)cc3)nc(N3CCN(C)CC3)n2)cc(OC)c1OC` the figure was 105%; with `COc1ccc(-c2cc(C(=O)N3N=C(c4ccc(N)cc4)CC3c3ccccc3)c3ccccc3n2)cc1` (stereo not given), 10.7%. In the case of `COc1ccc(C2CC(c3ccc4c(c3)OCO4)=Nc3c(N)ncnc3N2)cc1` (stereo not given), the growth is 151%. The figure for `S=c1ssnc1-c1cccs1` is 78.9%; for `COc1cc(-c2nc3ccc(C)cc3[nH]2)ccc1OCC(=O)N=Nc1c(O)[nH]c2ccc(Cl)cc12` it is -70.2% (active). The figure for `C#CC#CC#CC#CC#CC#CC#CC#CC[C@H]1OC[C@H](COC(=O)O[C@@H](C(=O)O[C@H]2C[C@@]3(O)[C@@H](OC(=O)c4ccccc4)[C@@H]4[C@]5(OC(C)=O)CO[C@@H]5C[C@H](O)[C@@]4(C)C(=O)[C@H](OC(C)=O)C(=C2C)C3(C)C)[C@@H](NC(=O)c2ccccc2)c2ccccc2)O1` is 15.7%. With `N=C(N)SCc1cccc2c(CSC(=N)N)cccc12` the figure was 102%; with `CCOC(=O)Cn1c(=O)c2c3ccccc3n(C)c2n2nnc(-c3ccccc3)c12`, 100%; with `CO[C@H](C(=O)[C@@H](O)[C@@H](C)O)[C@@H]1Cc2cc3cc(O[C@H]4C[C@@H](O[C@H]5C[C@@H](O)[C@H](O)C(C)O5)[C@H](O)C(C)O4)c(C)c(O)c3c(O)c2C(=O)[C@H]1O[C@H]1C[C@@H](O[C@H]2C[C@@H](O[C@H]3C[C@@H](OC)[C@H](O)C(C)O3)[C@@H](O)C(C)O2)C(O)(O)C(C)O1` (stereo not given in full), 9.32% (active).

Take `O=C(Cn1nnc2ccccc21)Nc1ccc(-c2nc3ccccc3s2)cc1`: the growth is 90.4%. The figure for `CC(C)(C)c1cc(C=Nc2cccc(C(F)(F)F)c2)c(O)c(C(C)(C)C)c1` is 95%.
